Results on three compounds are retold here after the supplement of paper PMC9588786.

± gives the standard deviation of the averaged measurements.
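Note: viability read as CCK-8 absorbance at 450 nm in cells co-exposed to the GPX4 inhibitor RSL3, relative to a 0.01% DMSO vehicle control.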

The assay has as its system HT-1080. Description: relative cell viability with RSL3 co-treatment (fraction of control); higher = stronger protection from RSL3-induced ferroptosis (higher viability). Particulars: 10 µM.
`N#Cc1ccc2[nH]c(O)c(-c3ccc(CN4CCOCC4)cn3)c2c1`: the relative cell viability was 0.75 ± 0.046.

As for `Cc1cc(NC(=O)c2cccc(NC(=O)/C=C/CN(C)C)c2)ccc1Nc1nccc(-c2cccnc2)n1`, the relative cell viability worked out at 0.407 ± 0.086.

Regarding `N#CCNC(=O)c1ccc(-c2ccnc(Nc3ccc(N4CCOCC4)cc3)n2)cc1` [Momelotinib (CYT387)], the relative cell viability turned out to be 0.4 ± 0.075.
